Source: PubChem BioAssay AID778 (Sanford-Burnham Center for Chemical Genomics, 2007)
In all, about 96,000 compounds went through this assay and about 20,000 (21%) were called active.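 The calls were made as follows: active = CYP2C19 inhibition above a set limit at 5 µM in the primary screen (cut at about 50% in these data); inactive = the rest.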 Only a sample is shown.

target: Cytochrome P450 2C19 (Homo sapiens) (UniProt P33261); assay: blockers of cytochrome P450 2C19 activity – biochemical, luminescence, ADME assay, primary screen (AID 778); details: CYP2C19 Supersomes, luciferin-H EGE luminescence, 30 min; at 5 µM; hits give high values;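 also: plate controls were negative control wells for no effect and 2.5 mM tranylcypromine positive control for full effect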
Sequence (P33261 whole entry, looked up): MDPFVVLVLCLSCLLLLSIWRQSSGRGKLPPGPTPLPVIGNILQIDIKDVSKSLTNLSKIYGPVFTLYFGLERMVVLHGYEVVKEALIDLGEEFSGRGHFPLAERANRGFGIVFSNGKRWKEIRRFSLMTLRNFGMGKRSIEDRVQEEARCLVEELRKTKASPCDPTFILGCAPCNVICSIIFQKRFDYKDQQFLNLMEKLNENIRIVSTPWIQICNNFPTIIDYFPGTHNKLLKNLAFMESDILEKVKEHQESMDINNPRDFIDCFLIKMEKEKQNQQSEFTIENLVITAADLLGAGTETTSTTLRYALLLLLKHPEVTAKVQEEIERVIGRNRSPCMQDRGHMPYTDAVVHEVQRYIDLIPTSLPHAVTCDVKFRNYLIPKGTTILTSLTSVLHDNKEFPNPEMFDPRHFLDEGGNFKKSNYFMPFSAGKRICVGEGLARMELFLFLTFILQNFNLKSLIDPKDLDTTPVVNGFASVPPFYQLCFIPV

| Structure (SMILES) | inhibition |
| --- | --- |
| Cn1c(=O)[nH]c(=O)c2c1nc(N1CCN(CCO)CC1)n2CCSc1nc2ccccc2s1 | -15.3% (inactive) |
| O=[N+]([O-])c1cccc(-c2nnc3c4ccccc4c4ccccc4n23)c1 | 5% (inactive) |
| Cc1cccc(C)c1N1CCN(S(=O)(=O)N2CCOCC2)CC1 | 22.7% (inactive) |
| O=S(=O)(NCC1OCCc2ccccc21)c1ccccc1 (stereo not given) | 53.6% (active) |
| C=CCNc1nc(C)nc(OC)n1 | -16.5% (inactive) |
| Cc1cc(O)cc(O)c1C(=O)Cc1cnn(-c2ccccc2)c1 | 56.7% (active) |
| Cc1cc(C)c(S(=O)(=O)N2C=CC(C(F)(F)F)=NCC2)c(C)c1 | 19% (inactive) |
| O=C(CCNS(=O)(=O)c1ccccc1C(F)(F)F)NCc1ccc2c(c1)OCO2 | 84.6% (active) |
| C=CCOc1c2ccc(C(=O)N(CC)c3ccc(OC)cc3)cc2nn1C | 44.1% (inactive) |
| O=C1CCCCC(=O)c2ccccc2N1 | 12.2% (inactive) |
| Cc1cccc(C(=O)Nc2ccccc2-c2nnn(CC(=O)Nc3ccc4c(c3)OCCO4)n2)c1 | -12.5% (inactive) |
| Cc1nc(-c2ccc(NC(=O)c3cccs3)cc2)cs1 | 12.8% (inactive) |
| N=c1oc2ccccc2cc1C(=O)N/N=C/c1ccccc1 | 31.7% (inactive) |
| COC(=O)c1ccc(S(=O)(=O)c2ccc(C(=O)OC)s2)s1 | 24.5% (inactive) |
| COc1cccc(C(=O)Nc2c3c(nn2-c2cccc(C)c2C)CS(=O)(=O)C3)c1OC | -2.2% (inactive) |
| CC(C)N(C(=O)Cn1c(SCC(=O)N2CCN(c3ccccc3)CC2)nc2ccccc21)C(C)C | 6.9% (inactive) |
| CC(Oc1ccc2ccccc2c1)C(=O)NNC(=S)NC(=O)c1ccco1 (stereo not given) | 56.8% (active) |
| CC(=O)NC1(c2cccc(F)c2)CCN(CC(=O)NC(C)C)CC1 | 3.9% (inactive) |
| O=C(Nc1ccccc1)c1nnsc1S(=O)(=O)c1ccc(Cl)cc1 | 19.5% (inactive) |
| COCc1[nH][nH]c(=O)c1C=Nc1ccc(F)cc1F | -10.3% (inactive) |
| O=C(c1ccc(S(=O)(=O)N2CCOCC2)cc1)N1CCN(c2ccccc2)CC1 | -4.7% (inactive) |
| O=C(Nc1ccccc1N1CCN(C(=O)c2ccccc2)CC1)c1ccc2c(c1)OCO2 | 67% (active) |
| CCOc1ccc(NC(=O)CCC(=O)n2nc(C)cc2C)cc1 | -8.5% (inactive) |
| O=C1CCCc2c1nc(-c1cccc(Cl)c1)n2O | -3.8% (inactive) |
| O=C(CSc1nnc2ccccn12)c1ccccc1 | 13.9% (inactive) |

| Structure (SMILES) | inhibition |
| --- | --- |
| N/C(=N\OC(=O)CCc1ccccc1)c1ccc(Cl)cc1 | -1.3% (inactive) |
| Cc1nc2ccc(NC(=O)C(F)(F)F)cc2o1 | 19.3% (inactive) |
| CC(C)(C)C(=O)CCN1C(=O)C2(OCCO2)c2ccccc21 | 30% (inactive) |
| CCOC(=O)C(CCOc1cccc(CC)c1)C(=O)OCC | 42% (inactive) |
| CCOC(=O)c1c(C)[nH]c(C)c1C(=O)CSc1nc(N)cc(N)n1 | 17.6% (inactive) |
| COc1ccc(-c2noc(CSc3ccc(C)cc3)n2)cc1 | 78.6% (active) |
| O=C(CN1C(=O)CSc2ncccc21)N1CCOCC1 | 13% (inactive) |
| Cc1cc2ccccc2n1CCNC(=O)COc1ccc2ccccc2c1 | 14.5% (inactive) |
| CCOc1ccccc1/C=c1\sc2nc(-c3ccco3)nn2c1=O | 15.4% (inactive) |
| CCN(CC)C(=O)CSc1nnc(-c2cnccn2)n1-c1ccc(C)cc1 | -1.8% (inactive) |
| O=C(Nc1ccccc1)c1ccc2nsnc2c1 | 18.4% (inactive) |
| CC(=O)Nc1ccc(N2C(=O)CCC2=O)cc1C | 9.8% (inactive) |
| Cc1cccc(OCc2nnc(SCn3nnc4ccccc4c3=O)o2)c1 | 31.6% (inactive) |
| COc1cc(-c2nn3c(-c4cccc(C)c4)nnc3s2)cc(OC)c1OC | 79.2% (active) |
| COC(=O)C1C(=O)NCC1c1ccc(C)cc1 (stereo not given) | 10.9% (inactive) |
| CCC(CC)C(=O)Nc1cc(C(=O)OC)cc(C(=O)OC)c1 | 1.1% (inactive) |
| COC(=O)c1ccc(C(=O)OC)c(NC(=S)N2CCCCC2)c1 | 16.7% (inactive) |
| COC(=O)C(CC(=O)Nc1cc(C)ccc1C)Nc1ccccc1OC (stereo not given) | 15.3% (inactive) |
| O=[N+]([O-])c1ccccc1/C=N/n1c(COc2ccccc2)n[nH]c1=S | 8.1% (inactive) |
| CCOC(=O)/C(=C\c1ccc([N+](=O)[O-])cc1)C(=O)c1cc(C(C)=O)c(Nc2ccccc2)s1 | 62.8% (active) |
| CC(C)C(=O)OCC(=O)Nc1ccc2c(c1)CCC2 | 16.8% (inactive) |
| Cc1nn(-c2cc(Cl)ccc2N)c(=O)c2ccccc12 | 8.7% (inactive) |
| O=C(Nc1cc(-c2nn(CC(=O)N3CCCCC3)c(=O)c3ccccc23)ccc1N1CCOCC1)c1ccc(Cl)cc1 | 7.3% (inactive) |
| COc1cccc(-c2nc3cc(C)ccc3o2)c1 | 42.7% (inactive) |
| Cc1csc(NC(=O)NC2(C(F)(F)F)Oc3ccccc3O2)n1 | -13.3% (inactive) |

| Structure (SMILES) | inhibition |
| --- | --- |
| CC(C)n1c(SCC(=O)Nc2ccccc2N2CCCCC2)nc2c1c(=O)n(C)c(=O)n2C | 40.4% (inactive) |
| Cc1cccc(N=C2NC(=O)CS2)c1C | 7.4% (inactive) |
| O=S(=O)(c1ccc(F)cc1)n1ccc(-c2cnc(-c3ccccc3)s2)n1 | 13.6% (inactive) |
| Cc1ccc(S/C(=N\S(=O)(=O)c2ccc(Cl)cc2)c2ccccc2)cc1 | 24.1% (inactive) |
| C=C(C)CSc1nnc(-c2ccc(C)cc2)n1N | 17% (inactive) |
| COn1c(=O)c(=O)n(OC)c2ccccc21 | -6.8% (inactive) |
| CCn1nc(C(=O)OCC(=O)N2c3ccccc3CC2C)c2ccccc2c1=O (stereo not given) | 66.9% (active) |
| COc1cc(C2C(C(=O)c3sc(C)nc3C)=C(O)C(=O)N2CCN(C)C)cc(OC)c1OC (stereo not given) | 76.7% (active) |
| O=C(NCc1ccc(Cl)cc1)c1cc2c(nc3sccn32)s1 | 14.8% (inactive) |
| CSc1nc(C)nc2c1c(=O)n(C)c(=O)n2C | -8.7% (inactive) |
| O=c1[nH]c(CSc2ncc(-c3ccc(F)cc3)n2Cc2ccco2)nc2ccccc12 | 32% (inactive) |
| CCOc1ccc(NC(=O)N2CCN(CC)CC2)cc1 | -6.1% (inactive) |
| CCOC(=O)CSc1nnc(CNC(=O)c2cccs2)n1-c1cc(OC)ccc1OC | 58.2% (active) |
| C=CCn1c(SCc2csc(C)n2)nc2scc(-c3ccc(C)o3)c2c1=O | 16.7% (inactive) |
| O=[N+]([O-])c1ccccc1NCc1ccc(Cl)cc1 | 21% (inactive) |
| Cc1ccc(-n2c(Cc3cccs3)nnc2SCC(=O)OC(C)C)cc1 | 98.1% (active) |
| COc1ccc(NC(=O)Nc2ccc3nsnc3c2)cc1 | 20.3% (inactive) |
| Cc1ccccc1OC(=O)Cn1c(C(F)(F)F)nc2ccccc21 | 35.4% (inactive) |
| CCN(CC)CCNC(=O)C1c2ccccc2C(=O)N(C)C1c1cn(C)c2ccccc12 (stereo not given) | -5.9% (inactive) |
| NC(=O)Cn1c(=O)oc2ccccc21 | -6.4% (inactive) |
| O=C(NCc1ccco1)c1cnn2c(C(F)(F)F)cc(-c3ccco3)nc12 | 20.3% (inactive) |
| Cc1cccc(N2CCN(C(=O)CN(C)S(=O)(=O)c3ccc4c(c3)CCC(=O)N4)CC2)c1C | 6.3% (inactive) |
| COc1cccc(Oc2ccc(N)cc2)c1 | 64.1% (active) |
| Cc1ccc(S(=O)(=O)c2ccc(Oc3ccccc3)cc2)cc1 | -11.2% (inactive) |
| Cc1c(NC(=O)c2cc(-c3ccc(Cl)s3)nc3ccccc23)c(=O)n(-c2ccccc2)n1C | 18.3% (inactive) |

| Structure (SMILES) | inhibition |
| --- | --- |
| Cc1ccc(-c2cc(C(=O)N/N=C/C=C/c3ccco3)c3ccccc3n2)cc1C | -4.3% (inactive) |
| CCOc1ccc(OCC)c(NC(=O)C2CCN(S(=O)(=O)c3c(C)noc3C)CC2)c1 | 54.5% (active) |
| Cc1cccc(-n2c(N)c(C(=O)N3CCN(C)CC3)sc2=S)c1 | 6.5% (inactive) |
| N#Cc1ccc(C(c2nnnn2CCc2ccccc2)N2CCCCCC2)cc1 (stereo not given) | 20.5% (inactive) |
| COc1ccc(OCc2ccc(-c3nc4ccccc4c(=O)n3N)o2)cc1 | 51.4% (active) |
| Cc1cc(C)c(C#N)c(SCS(=O)c2ccc(C(C)(C)C)cc2)n1 (stereo not given) | 78.5% (active) |
| COC(=O)C1C(=O)CC(C)(O)C(C(=O)OC)C1c1ccc2c(c1)OCO2 (stereo not given) | 29.1% (inactive) |
| Cc1ccc(SCCC(=O)OCC(=O)Nc2ncc(Cl)cc2Cl)cc1 | 24% (inactive) |
| CC(C)CCNC(=O)Cn1c(=O)oc2cc(S(=O)(=O)N3CC(C)CC(C)C3)ccc21 (stereo not given) | 19.4% (inactive) |
| COc1ccc(Nc2cc(=O)oc3ccccc23)cc1 | 17.7% (inactive) |
| CCOc1cccc(C(=O)Nc2cccnc2)c1 | -3.6% (inactive) |
| O=C(Nc1ccccc1F)C1C2C=CC3(O2)C1C(=O)N(c1cccnc1)C3C(=O)NC1CCCCC1 (stereo not given) | -8.2% (inactive) |
| O=C(c1ccco1)N(Cc1nc2ccccc2c(=O)[nH]1)C1CCCC1 | 7.2% (inactive) |
| O=C(O)CCCCc1nc2ccccc2s1 | -6.9% (inactive) |
| CC(C)C(NC(=O)c1ccc(Cl)cc1)C(=O)O (stereo not given) | -19.4% (inactive) |
| O=C(CSc1nnc(-c2cccnc2)n1Cc1ccco1)c1ccc(Cl)c(Cl)c1 | 79.7% (active) |
| c1ccc2c(c1)OCC(CNc1ncnc3nc[nH]c13)O2 (stereo not given) | 4% (inactive) |
| CC1CCCN(C(C(=O)Nc2ccc(C(C)C)cc2)c2ccc3c(c2)OCO3)C1 (stereo not given) | 17.7% (inactive) |
| COc1ccc(N=Cc2c(O)[nH]c3ccccc23)cc1OC | 32.9% (inactive) |
| Cc1c(Nc2nc3ccccc3nc2NS(=O)(=O)c2cccs2)c(=O)n(-c2ccccc2)n1C | 1% (inactive) |
| CCCCN=C(N)/C(C(=O)OCC)=C(\O)c1ccc(OC)cc1 | 54.8% (active) |
| COc1cc(OC)nc(NC(=O)CCl)n1 | -19.8% (inactive) |
| CCOC(=O)c1sc(NC(=O)CSc2nnc(-c3ccco3)o2)c(C(=O)OCC)c1C | 25.2% (inactive) |
| C[C@@H](Nc1nc(-c2ccccc2)nc2c1oc1ccccc12)C(=O)O | 1.5% (inactive) |
| Cc1ccc(C2C(C#N)C(C#N)N3CCCN23)cc1 (stereo not given) | -7.9% (inactive) |
